Data taken from PubChem BioAssay (NCI).
Compounds without any hit were thinned out: in the full panel of roughly 83,000, 20% have a hit.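 Results are percent growth after 48 hours of single-concentration exposure. 100 means growth as in untreated cells, lower positive values show inhibition; negative values down to -100 show cell death.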 A number with no mark means an inactive call. Active and inactive are the calls of the source. The calls were made as follows: active = growth percent below 10; inactive = the rest.

test system: SK-MEL-28 melanoma; experiment: NCI-60 one-dose screen, 48 h (100 = growth as untreated, 0 = no growth, -100 = all killed); conditions: 10 µM

SMILES | growth
CNC(=O)c1cc(Oc2ccc(CC(=O)Nc3cc(C(C)(C)C)cn3C)cc2)ccn1 | 79.8%
COc1ccccc1C(=O)O/N=C(\N)Cc1cccc2ccccc12 | 114%
COc1cc(/C=C2\CN(C)C/C(=C\c3cc(CN4CCOCC4)c(O)c(OC)c3)C2=O)cc(CN2CCOCC2)c1O | 77.3%
O=C1c2ccc3c4c(ccc(c24)C(=O)N1CCCCO)C(=O)N(CCCCO)C3=O | 15.6%
COc1ccc(-c2cc(=O)c3c(OC)c4ccoc4c(/C=C/C=O)c3o2)cc1 | 89.1%
COc1ccc2occ(C3=C(c4c[nH]c5ccccc45)C(=O)NC3=O)c2c1 | 58.6%
CCCC(=O)CC(C)=O.CCCC(=O)CC(C)=O.[Cu] | 106%
O=C(Nc1ccc(N2CCNCC2)cc1)c1[nH]ncc1Nc1cc(C2CC2)ncn1 | 79.5%
Nc1ccc(-c2nc3cc(Oc4ccc(Oc5ccc6[nH]c(-c7ccc(N)cc7)nc6c5)cc4)ccc3[nH]2)cc1 | 101%
Oc1c(CN2CCN(c3ccccc3F)CC2)cc(Br)c2cccnc12 | -78% (active)
CC(=Nc1ccccc1)C1=C(O)C(Cc2ccc(F)cc2)NC1=O (stereo not drawn) | 45.3%
NCCOc1ncccc1/C=C1\c2ccccc2-c2ccc(F)cc21 | 70.2%
CCOC(=O)C1=C(C)N=c2s/c(=C\c3cc(Cl)ccc3O)c(=O)n2C1c1ccc(OC)cc1 (stereo not drawn) | 106%
CCCCC(O)(c1ccc(Cl)cc1)C(CN1CCOCC1)c1ccc(Cl)cc1 (stereo not drawn) | 54.1%
O=C(/C=C/c1ccc(C(F)(F)F)cc1)c1ccc(Nc2nc(NCCO)nc(Nc3ccc(Cl)cc3)n2)cc1 | 73%
OC(c1ccccc1)c1nnc(SCc2ccccc2)n1Cc1ccccc1 (stereo not drawn) | 100%
CCOC(=O)c1cnc2ccc(Cl)cc2c1NCCCN(C)C | 50.1%
CC(=O)c1ccc(Cc2ccc(C(C)=O)s2)s1 | 112%
CCCCC1CCc2cccc3c(SCC(=O)N(C)c4ccc(Cl)cc4)cc[n+]1c23 (stereo not drawn) | 105%
CCN1C(=O)N(CC)C2C1NN=c1s/c(=C3\C(=O)N(C(C)C)c4ccccc43)c(=O)n12 (stereo not drawn) | 57.4%

SMILES | growth
Cc1ccc2cccc(Oc3ccc(Nc4ncnc5onc(-c6ccccc6)c45)cc3)c2n1 | 80.1%
O=C(NC1C(O)OC(CO)C(O)C1O)NS(=O)(=O)c1ccc(Cl)cc1 (stereo not drawn) | 105%
O=C(Cc1ccccc1)NC(c1ccc(Cl)cc1)c1c(O)ccc2ccccc12 (stereo not drawn) | 36.6%
CC(=O)c1ccc2oc(=O)n(Cc3ccc(C#N)cc3)c(=O)c2c1 | 104%
O=C(O)CCC(=O)c1ccc(C2CCCCCC2)cc1 | 113%
COc1ccc(Cn2c(Br)c3c(c2-c2cc(OC)c(OC)c(OC)c2)CCc2sc(NC(=O)c4ccc(OC)cc4)nc2-3)cc1 | 105%
O=c1c2cc(F)ccc2sc2c(Nc3ccncc3)nc3ccccc3c12 | 87.7%
N#Cc1c(N)nc2c(c1N)C(c1ccc(F)cc1)c1ccc(N)cc1O2 (stereo not drawn) | 109%
CC(=S)NC(=O)C(=O)/C=C1/NC(=O)C(=O)S1 | 106%
CCOC(=O)c1cc2c(n1Cc1ccccc1OC)-c1oncc1CCC2 | 44.8%
COc1cc(/C=C2\CN(C)C/C(=C\c3cc(CN4CCCC4)c(O)c(OC)c3)C2=O)cc(CN2CCCC2)c1O | 90.7%
COc1c(B(O)O)cccc1-c1nc2ccc3[nH]ncc3c2c2c1C1CCC2C1 (stereo not drawn) | 104%
COc1cc(OC)cc(N2C(=O)N(Cc3ccc(C(C)(C)C)cc3)c3ccccc3S2(=O)=O)c1 | 91.9%
C[C@@H](C(=O)NCCCC#Cc1cnc(Nc2ccc(C#N)cc2)nc1NC1CC1)N(C)C(=O)/C=C/CN(C)C | 52.1%
NCCNc1nc2ccccc2c2c(=O)c3cc(F)cc(Cl)c3sc12 | -89.8% (active)
c1ccc2cc3c(Nc4ccc(N5CCOCC5)cc4)ccnc3cc2c1 | 111%
O=C(Cn1cc(COc2ncnc3c2cnn3-c2ccccc2)nn1)Nc1ccccn1 | 97.3%
CNCCNc1nc2ccccc2c2c(=O)c3cccc(C)c3sc12 | -60.1% (active)
Cn1nc(C(C)(C)C)cc1NC(=O)Cc1ccc(/C=C2\C(=O)Nc3ccccc32)cc1 | 76.7%

test system: SK-MEL-2 melanoma; experiment: as above; conditions: 10 µM unless noted

SMILES | growth
CNC(=O)c1cc(Oc2ccc(CC(=O)Nc3cc(C(C)(C)C)cn3C)cc2)ccn1 | 67.1%
COc1ccccc1C(=O)O/N=C(\N)Cc1cccc2ccccc12 | 89.6%
COc1cc(/C=C2\CN(C)C/C(=C\c3cc(CN4CCOCC4)c(O)c(OC)c3)C2=O)cc(CN2CCOCC2)c1O | 72.2%
O=C1c2ccc3c4c(ccc(c24)C(=O)N1CCCCO)C(=O)N(CCCCO)C3=O | 58.1%
COc1ccc(-c2cc(=O)c3c(OC)c4ccoc4c(/C=C/C=O)c3o2)cc1 | 75.4%
COc1ccc2occ(C3=C(c4c[nH]c5ccccc45)C(=O)NC3=O)c2c1 | 43.7%
CCCC(=O)CC(C)=O.CCCC(=O)CC(C)=O.[Cu] | 113%
O=C(Nc1ccc(N2CCNCC2)cc1)c1[nH]ncc1Nc1cc(C2CC2)ncn1 | 64.5%
Nc1ccc(-c2nc3cc(Oc4ccc(Oc5ccc6[nH]c(-c7ccc(N)cc7)nc6c5)cc4)ccc3[nH]2)cc1 | 82.1%
Oc1c(CN2CCN(c3ccccc3F)CC2)cc(Br)c2cccnc12 | -54.3% (active)
CC(=Nc1ccccc1)C1=C(O)C(Cc2ccc(F)cc2)NC1=O (stereo not drawn) | 17.6%
NCCOc1ncccc1/C=C1\c2ccccc2-c2ccc(F)cc21 | 112%
CCOC(=O)C1=C(C)N=c2s/c(=C\c3cc(Cl)ccc3O)c(=O)n2C1c1ccc(OC)cc1 (stereo not drawn) | 94.6%
CCCCC(O)(c1ccc(Cl)cc1)C(CN1CCOCC1)c1ccc(Cl)cc1 (stereo not drawn) | 50.1%
O=C(/C=C/c1ccc(C(F)(F)F)cc1)c1ccc(Nc2nc(NCCO)nc(Nc3ccc(Cl)cc3)n2)cc1 | 99.9%
OC(c1ccccc1)c1nnc(SCc2ccccc2)n1Cc1ccccc1 (stereo not drawn) | 84.3%
CCOC(=O)c1cnc2ccc(Cl)cc2c1NCCCN(C)C | -0.411% (active)
CC(=O)c1ccc(Cc2ccc(C(C)=O)s2)s1 | 98.9%
CCCCC1CCc2cccc3c(SCC(=O)N(C)c4ccc(Cl)cc4)cc[n+]1c23 (stereo not drawn) | 111%
CCN1C(=O)N(CC)C2C1NN=c1s/c(=C3\C(=O)N(C(C)C)c4ccccc43)c(=O)n12 (stereo not drawn) | 23.8%

SMILES | growth
Cc1ccc2cccc(Oc3ccc(Nc4ncnc5onc(-c6ccccc6)c45)cc3)c2n1 | 94%
O=C(NC1C(O)OC(CO)C(O)C1O)NS(=O)(=O)c1ccc(Cl)cc1 (stereo not drawn) | 101%
O=C(Cc1ccccc1)NC(c1ccc(Cl)cc1)c1c(O)ccc2ccccc12 (stereo not drawn) | -3.92% (active)
CC(=O)c1ccc2oc(=O)n(Cc3ccc(C#N)cc3)c(=O)c2c1 | 101%
O=C(O)CCC(=O)c1ccc(C2CCCCCC2)cc1 | 105%
COc1ccc(Cn2c(Br)c3c(c2-c2cc(OC)c(OC)c(OC)c2)CCc2sc(NC(=O)c4ccc(OC)cc4)nc2-3)cc1 | 96.7%
O=c1c2cc(F)ccc2sc2c(Nc3ccncc3)nc3ccccc3c12 | 99.5%
N#Cc1c(N)nc2c(c1N)C(c1ccc(F)cc1)c1ccc(N)cc1O2 (stereo not drawn) | 112%
CC(=S)NC(=O)C(=O)/C=C1/NC(=O)C(=O)S1 | 103%
CCOC(=O)c1cc2c(n1Cc1ccccc1OC)-c1oncc1CCC2 | 27.5%
COc1cc(/C=C2\CN(C)C/C(=C\c3cc(CN4CCCC4)c(O)c(OC)c3)C2=O)cc(CN2CCCC2)c1O | 92.1%
COc1c(B(O)O)cccc1-c1nc2ccc3[nH]ncc3c2c2c1C1CCC2C1 (stereo not drawn) | 80.8%
COc1cc(OC)cc(N2C(=O)N(Cc3ccc(C(C)(C)C)cc3)c3ccccc3S2(=O)=O)c1 | 88.5%
C[C@@H](C(=O)NCCCC#Cc1cnc(Nc2ccc(C#N)cc2)nc1NC1CC1)N(C)C(=O)/C=C/CN(C)C | 65.3%
NCCNc1nc2ccccc2c2c(=O)c3cc(F)cc(Cl)c3sc12 | 99.1%
c1ccc2cc3c(Nc4ccc(N5CCOCC5)cc4)ccnc3cc2c1 | 101%
O=C(Cn1cc(COc2ncnc3c2cnn3-c2ccccc2)nn1)Nc1ccccn1 | 101%
CNCCNc1nc2ccccc2c2c(=O)c3cccc(C)c3sc12 | 91.4%
Cn1nc(C(C)(C)C)cc1NC(=O)Cc1ccc(/C=C2\C(=O)Nc3ccccc32)cc1 | 54.3%
